Assay results from PubChem BioAssay (NCATS).
Inconclusive results are not listed. Where a call stands in place of a potency, no number is given. A number with no mark means an inactive call. Calls of active or inactive are those of the source. Calls come from the whole dose curve.

Test: Cytotoxicity counterscreen for inhibitors of SARS-CoV-2 cell entry (AID 1645845); note: nearly all actives have a fitted effect of over 50% in size
Conditions: cell viability (SARS-CoV-2 entry assay cells); series mostly up to 57.1 µM; activity change, negative = cytotoxicity: at the top concentration
Method in brief: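 HEK293-ACE2 cells (Expi293F stably expressing human ACE2) seeded overnight, then compound for 1 h plus 48 h at 37C. Viability as ATP content by luminescence; normalized to wells with cells and media-only wells.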

Row | Compound | activity change, negative = cytotoxicity | outcome | Potency
1 | N[C@@H](CCC(=O)N[C@@H](CS)C(=O)NCC(=O)O)C(=O)O | 3.86% [at 27.1 µM] | – | –
2 | COc1ccc(O)cc1 | – | inactive | –
3 | CCOC(=O)[C@H](CCc1ccccc1)N[C@H]1CCCN2CCC[C@@H](C(=O)O)N2C1=O | – | inactive | –
4 | O=S(=O)(O)CCS | – | – | inactive
5 | CN(c1nccc(=O)[nH]1)C1CCN(c2nc3ccccc3n2Cc2ccc(F)cc2)CC1 | – | inactive | –
6 | CCOC(=O)c1ccc(O)cc1 | – | inactive | –
7 | C[C@@H](O)[C@H]1C(=O)N2C(C(=O)O)=C(SCCN=CN)C[C@H]12 | – | inactive | –
8 | CNCCCCOc1ccccc1Cc1ccccc1 | – | inactive | –
9 | CCS(=O)(=O)CCn1c([N+](=O)[O-])cnc1C | – | inactive | –
10 | Cc1cc2cc3c(C)cc(=O)oc3c(C)c2o1 | – | – | inactive
11 | CCCCCCCC/C=C/C(=O)O | 4.95% | – | –
12 | CC(=O)N(CC(O)CO)c1c(I)c(C(=O)NCCO)c(I)c(C(=O)NCC(O)CO)c1I (configuration not stated) | 4.62% | – | –
13 | CN(C)CCOC(=O)COc1ccc(Cl)cc1 | – | inactive | –
14 | O=C(NCCO[N+](=O)[O-])c1cccnc1 | – | – | inactive
15 | Nc1ccc(S(=O)(=O)NC(=O)c2ccccc2)cc1 | -6.78% | – | –
16 | CC(C)(C)C(=O)Oc1ccc(S(=O)(=O)Nc2ccccc2C(=O)NCC(=O)O)cc1 | – | – | inactive
17 | CN(CC1(C)CCCO1)S(=O)(=O)c1ccc(Cl)c(S(N)(=O)=O)c1 (configuration not stated) | – | inactive | –
18 | CC(C)[C@H](N)C(=O)OCC(CO)OCn1cnc2c(=O)[nH]c(N)nc21 (some centres not stated) | – | inactive | –
19 | OC[C@@H](O)[C@@H](O[C@@H]1O[C@H](CO)[C@H](O)[C@H](O)[C@H]1O)[C@H](O)[C@@H](O)CO | – | inactive | –

Row | Compound | activity change, negative = cytotoxicity | outcome | Potency
20 | Nc1ccc(S(=O)(=O)Nc2ccccn2)cc1 | – | inactive | –
21 | COC(=O)C(c1ccccc1)C1CCCCN1 (configuration not stated) | -20.5% | – | –
22 | CCOC(=O)NNc1ccc(N(CC)CC(C)O)nn1 (configuration not stated) | 0.452% | – | –
23 | CCN1CCCC1CNC(=O)c1cc(S(=O)(=O)CC)c(N)cc1OC (configuration not stated) | – | – | inactive
24 | NS(=O)(=O)c1cc2c(cc1Cl)NC(CC1CCCC1)NS2(=O)=O (configuration not stated) | – | inactive | –
25 | CN(C)CCc1c[nH]c2ccc(Cn3cncn3)cc12 | – | inactive | –
26 | CCC[C@@]1(CCc2ccccc2)CC(O)=C([C@H](CC)c2cccc(NS(=O)(=O)c3ccc(C(F)(F)F)cn3)c2)C(=O)O1 | -3.66% | – | –
27 | CCOC(=O)C1=C(COCCN)NC(C)=C(C(=O)OC)C1c1ccccc1Cl (configuration not stated) | -1.22% | – | –
28 | CO[C@@H]1[C@@H](OC(N)=O)[C@@H](O)[C@H](Oc2ccc3c(O)c(NC(=O)c4ccc(O)c(CC=C(C)C)c4)c(=O)oc3c2C)OC1(C)C | – | – | inactive
29 | COCCOC(=O)C1=C(C)NC(C)=C(C(=O)OC(C)C)C1c1cccc([N+](=O)[O-])c1 (configuration not stated) | -3.53% | – | –
30 | NC(=O)NC(=O)Cc1ccccc1 | – | inactive | –
31 | NC(=O)c1ccc([N+](=O)[O-])cc1Cl | – | inactive | –
32 | CCOCCn1c(C2CCN(CCc3ccc(C(C)(C)C(=O)O)cc3)CC2)nc2ccccc21 | – | inactive | –
33 | Nc1c(I)cc(I)c(C(=O)N(CCC(=O)O)c2ccccc2)c1I | – | inactive | –
34 | CC(=O)[C@H]1CC[C@H]2[C@@H]3C[C@H](C)C4=CC(=O)CC[C@]4(C)[C@H]3[C@@H](O)C[C@]12C | – | inactive | –
35 | O=c1[nH]c(=O)n([C@H]2C[C@H](O)[C@@H](CO)O2)cc1Br | -13.3% | – | –
36 | O=C1[O][Bi][O]c2ccccc21 | – | inactive [at 0.702 µM] | –
37 | Nc1ncn([C@H]2C[C@H](O)[C@@H](CO)O2)c(=O)n1 | – | – | inactive
